# Calls of active or inactive are those of the source.
# How the values were obtained:
# [1] = binders of probe aFSTL3 on microarray, primary screen, stem cell growth factor project, biochemical, small-molecule microarray, fluorescence 635/667 (AID 1064); conditions: higher = more signal;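 further: measures binding of the biotinylated anti-FSTL3 antibody to printed compounds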
# [2] = binders from COS7 lysate, DM2A8 probe, primary screen, torsin A project, cell lysate, small-molecule microarray, fluorescence 635/667 (AID 1065); conditions: higher = more signal, COS7 lysate expressing mutant human TOR1A
# [3] = binders of probe aFGF2 on microarray, primary screen, stem cell growth factor project, biochemical, small-molecule microarray, fluorescence 635/667 (AID 1067); conditions: higher = more signal;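 further: measures binding of biotinylated aFGF2 protein to printed compounds on slides; z-score merges feature fluorescence and signal-to-noise across triplicate slides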
# [4] = binders of probe aFGF10 on microarray, primary screen, stem cell growth factor project, biochemical, small-molecule microarray, fluorescence 635/667 (AID 1071); conditions: higher = more signal;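 further: score merges 667 nm spot intensity and signal to noise from triplicate slides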
# [5] = target: Neurogenic locus notch homolog protein 2 (Homo sapiens) (UniProt Q04721); assay: Notch2 binders on small-molecule microarrays, primary screen, biochemical, small-molecule microarray, 635 nm fluorescence, stem cell growth factors (AID 1073); conditions: Notch2 binding, higher = more signal
# Neurogenic locus notch homolog protein 2 (Homo sapiens), sequence (Q04721 whole entry, looked up, canonical isoform): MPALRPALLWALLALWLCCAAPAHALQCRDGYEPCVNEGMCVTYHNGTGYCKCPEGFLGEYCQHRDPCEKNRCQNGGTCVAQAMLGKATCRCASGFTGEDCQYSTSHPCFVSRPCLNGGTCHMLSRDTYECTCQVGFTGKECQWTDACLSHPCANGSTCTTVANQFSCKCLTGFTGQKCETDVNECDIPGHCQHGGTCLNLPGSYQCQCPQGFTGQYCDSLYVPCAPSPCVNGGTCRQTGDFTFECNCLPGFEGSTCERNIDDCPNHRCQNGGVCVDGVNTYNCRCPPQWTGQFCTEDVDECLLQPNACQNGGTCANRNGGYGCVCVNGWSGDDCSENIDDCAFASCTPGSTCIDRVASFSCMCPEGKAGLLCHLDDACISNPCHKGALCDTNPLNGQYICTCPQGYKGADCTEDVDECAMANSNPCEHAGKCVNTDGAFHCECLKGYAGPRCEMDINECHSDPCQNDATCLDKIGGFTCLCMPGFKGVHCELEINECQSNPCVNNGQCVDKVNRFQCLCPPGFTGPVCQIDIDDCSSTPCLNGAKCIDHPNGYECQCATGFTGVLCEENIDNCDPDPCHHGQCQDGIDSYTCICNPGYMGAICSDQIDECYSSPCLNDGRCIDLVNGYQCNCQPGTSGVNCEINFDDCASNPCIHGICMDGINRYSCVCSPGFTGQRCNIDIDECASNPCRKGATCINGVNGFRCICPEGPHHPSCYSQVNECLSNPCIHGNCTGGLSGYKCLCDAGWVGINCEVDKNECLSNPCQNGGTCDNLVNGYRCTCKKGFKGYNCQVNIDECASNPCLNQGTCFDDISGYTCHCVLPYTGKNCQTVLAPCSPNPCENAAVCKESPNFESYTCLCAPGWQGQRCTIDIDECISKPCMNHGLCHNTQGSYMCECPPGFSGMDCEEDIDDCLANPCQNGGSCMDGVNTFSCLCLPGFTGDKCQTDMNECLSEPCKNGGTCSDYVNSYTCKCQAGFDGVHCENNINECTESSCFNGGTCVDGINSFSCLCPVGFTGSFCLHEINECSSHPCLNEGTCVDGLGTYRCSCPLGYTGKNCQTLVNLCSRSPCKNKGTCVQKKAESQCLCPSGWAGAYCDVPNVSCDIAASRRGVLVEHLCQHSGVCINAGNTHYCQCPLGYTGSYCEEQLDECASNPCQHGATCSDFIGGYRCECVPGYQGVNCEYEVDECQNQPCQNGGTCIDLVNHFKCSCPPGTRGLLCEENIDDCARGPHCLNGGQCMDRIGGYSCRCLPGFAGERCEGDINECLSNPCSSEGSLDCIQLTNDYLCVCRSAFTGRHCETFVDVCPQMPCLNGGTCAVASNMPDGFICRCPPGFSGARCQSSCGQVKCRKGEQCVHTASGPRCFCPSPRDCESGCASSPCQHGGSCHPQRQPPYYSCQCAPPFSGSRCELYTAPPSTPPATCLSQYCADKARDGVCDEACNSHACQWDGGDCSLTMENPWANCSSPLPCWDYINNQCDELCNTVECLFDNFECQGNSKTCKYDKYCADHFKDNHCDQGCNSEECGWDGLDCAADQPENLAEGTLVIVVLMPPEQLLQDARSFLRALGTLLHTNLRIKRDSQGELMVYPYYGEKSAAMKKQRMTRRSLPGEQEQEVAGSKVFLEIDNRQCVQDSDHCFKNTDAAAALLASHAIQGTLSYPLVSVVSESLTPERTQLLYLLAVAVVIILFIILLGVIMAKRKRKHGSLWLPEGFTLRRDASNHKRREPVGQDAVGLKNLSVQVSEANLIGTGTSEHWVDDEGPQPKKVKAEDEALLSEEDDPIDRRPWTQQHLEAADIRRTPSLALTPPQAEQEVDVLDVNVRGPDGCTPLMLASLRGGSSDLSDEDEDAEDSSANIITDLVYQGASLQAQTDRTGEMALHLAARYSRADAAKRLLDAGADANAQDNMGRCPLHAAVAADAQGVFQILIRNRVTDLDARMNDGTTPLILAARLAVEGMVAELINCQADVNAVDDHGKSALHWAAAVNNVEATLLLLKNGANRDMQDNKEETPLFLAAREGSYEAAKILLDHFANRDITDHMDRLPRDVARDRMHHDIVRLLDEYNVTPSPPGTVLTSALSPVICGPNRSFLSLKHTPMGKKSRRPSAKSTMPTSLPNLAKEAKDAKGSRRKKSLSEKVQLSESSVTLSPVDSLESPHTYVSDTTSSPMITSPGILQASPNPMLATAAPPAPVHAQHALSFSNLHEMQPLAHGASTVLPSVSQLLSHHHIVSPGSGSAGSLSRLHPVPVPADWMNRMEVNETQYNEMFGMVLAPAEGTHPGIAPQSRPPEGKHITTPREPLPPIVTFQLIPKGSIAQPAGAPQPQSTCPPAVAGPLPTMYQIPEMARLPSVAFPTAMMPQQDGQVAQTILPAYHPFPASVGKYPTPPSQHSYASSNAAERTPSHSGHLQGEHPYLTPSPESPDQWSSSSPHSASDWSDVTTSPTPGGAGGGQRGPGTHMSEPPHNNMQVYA
# [6] = target: Pro-neuregulin-1, membrane-bound isoform (Homo sapiens) (UniProt Q02297); assay: NRG1 binders on small-molecule microarrays, primary screen, psychiatric disease protein project, biochemical, small-molecule microarray, fluorescence 635/667 (AID 1075); conditions: NRG1 binding, 635 nm fluorescence, higher = more signal;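 further: score combines 667 nm spot fluorescence with signal to noise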
# [7] = tested on: Neuregulin-1 EGF-like domain; assay: binders of neuregulin-1 EGF-like domain, primary screen, biochemical, small-molecule microarray, 635 nm fluorescence (AID 1081); conditions: small-molecule microarray binding, higher = more signal;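 further: binding of the protein to compounds printed on small-molecule microarray slides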
# [8] = FRG1 promoter luciferase signal modulators, primary screen, FRG1 inhibition for FSHD, cell-based, C2C12 myotubes, firefly/Renilla luciferase, luminescence (AID 1084); conditions: higher = more signal, called active from +8 up or from −8 down
# [9] = binders of probe aFST on microarray, primary screen, stem cell growth factor project, biochemical, small-molecule microarray, fluorescence 635/667 (AID 1086); conditions: higher = more signal;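 further: score merges 667 nm fluorescence with signal-to-noise of each printed compound spot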
# [10] = binders of probe aHhip on microarray, primary screen, stem cell growth factor project, biochemical, small-molecule microarray, fluorescence 635/667 (AID 1087); conditions: higher = more signal;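 further: score merges spot fluorescence at 667nm with spot signal to noise ratio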
# [11] = tested on: PRMT1 (protein arginine N-methyltransferase 1); assay: PRMT1 binders on small-molecule microarrays, primary screen, biochemical, small-molecule microarray, 635 nm fluorescence (AID 1088); conditions: small-molecule microarray binding, higher = more signal;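 further: binding of Prmt1 protein to compounds spotted on small-molecule microarray slides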
# [12] = yeast growth modulation, basal conditions, primary screen, YJM789 clinical isolate, OD600, 24 h (AID 1089);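 further: growth of clinical yeast isolate S. cerevisiae YJM 789 seeded 1000 cells per well; test concentration not given here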; conditions: S. cerevisiae YJM789 growth, higher = more signal, called active from +8 up or from −8 down
# [13] = fission yeast growth modulation, primary screen, strain 972, OD600, 24 h, no modulator (AID 1090);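 further: basal condition with compound alone and no growth modifier present; test concentration not given here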; conditions: S. pombe 972 growth, higher = more signal, called active from +8 up or from −8 down
# [14] = S. cerevisiae growth modulation with rapamycin, primary screen, strain BY4716, OD600, 96 h (AID 1091); conditions: higher = more signal, called active from +8 up or from −8 down; further: test concentration not given here
# [15] = target: Torsin-1A-interacting protein 2 (Homo sapiens) (UniProt Q8NFQ8); assay: LULL1 binders on small-molecule microarray, primary screen, cell lysate, human LULL1 lysate, 635/667 nm fluorescence (AID 1092); conditions: hLULL1 lysate binding, 635 nm fluorescence, higher = more signal;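 further: probe is lysate of COS7 cells overexpressing human LULL1; score merges per-feature 667 nm fluorescence with signal-to-noise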
# [16] = E. coli growth modulation, two-sided OD650, primary screen, E. coli filamentation project, strain DRC41, 24 h (AID 1093); conditions: OD650, 24 h, higher = more signal, called active from +8 up or from −8 down;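 further: MC1000 strain lacking acrAB efflux and sulA so SOS filamentation is blocked; test concentration not given here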
# [17] = small-molecule microarray binders of probe aLefty2, primary screen, biochemical, biotinylated probe, 635/667 nm fluorescence (AID 1094); conditions: higher = more signal;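 further: score merges spot fluorescence near 667 nm with spot signal-to-noise ratio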
# [18] = tested on: Noggin (protein binding on small-molecule microarray); assay: Noggin binders on small-molecule microarray, primary screen, biochemical, 635/667 nm fluorescence (AID 1095); conditions: 635 nm fluorescence, higher = more signal;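 further: score merges 667 nm feature fluorescence with signal to noise over triplicate slides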
# [19] = target: Neurogenic locus notch homolog protein 3 (Homo sapiens) (UniProt Q9UM47); assay: NOTCH3 binders on small-molecule microarray, primary screen, biochemical, 635/667 nm fluorescence (AID 1096); conditions: NOTCH3 binding, 635 nm fluorescence, higher = more signal
# Neurogenic locus notch homolog protein 3 (Homo sapiens), sequence (Q9UM47 whole entry, looked up): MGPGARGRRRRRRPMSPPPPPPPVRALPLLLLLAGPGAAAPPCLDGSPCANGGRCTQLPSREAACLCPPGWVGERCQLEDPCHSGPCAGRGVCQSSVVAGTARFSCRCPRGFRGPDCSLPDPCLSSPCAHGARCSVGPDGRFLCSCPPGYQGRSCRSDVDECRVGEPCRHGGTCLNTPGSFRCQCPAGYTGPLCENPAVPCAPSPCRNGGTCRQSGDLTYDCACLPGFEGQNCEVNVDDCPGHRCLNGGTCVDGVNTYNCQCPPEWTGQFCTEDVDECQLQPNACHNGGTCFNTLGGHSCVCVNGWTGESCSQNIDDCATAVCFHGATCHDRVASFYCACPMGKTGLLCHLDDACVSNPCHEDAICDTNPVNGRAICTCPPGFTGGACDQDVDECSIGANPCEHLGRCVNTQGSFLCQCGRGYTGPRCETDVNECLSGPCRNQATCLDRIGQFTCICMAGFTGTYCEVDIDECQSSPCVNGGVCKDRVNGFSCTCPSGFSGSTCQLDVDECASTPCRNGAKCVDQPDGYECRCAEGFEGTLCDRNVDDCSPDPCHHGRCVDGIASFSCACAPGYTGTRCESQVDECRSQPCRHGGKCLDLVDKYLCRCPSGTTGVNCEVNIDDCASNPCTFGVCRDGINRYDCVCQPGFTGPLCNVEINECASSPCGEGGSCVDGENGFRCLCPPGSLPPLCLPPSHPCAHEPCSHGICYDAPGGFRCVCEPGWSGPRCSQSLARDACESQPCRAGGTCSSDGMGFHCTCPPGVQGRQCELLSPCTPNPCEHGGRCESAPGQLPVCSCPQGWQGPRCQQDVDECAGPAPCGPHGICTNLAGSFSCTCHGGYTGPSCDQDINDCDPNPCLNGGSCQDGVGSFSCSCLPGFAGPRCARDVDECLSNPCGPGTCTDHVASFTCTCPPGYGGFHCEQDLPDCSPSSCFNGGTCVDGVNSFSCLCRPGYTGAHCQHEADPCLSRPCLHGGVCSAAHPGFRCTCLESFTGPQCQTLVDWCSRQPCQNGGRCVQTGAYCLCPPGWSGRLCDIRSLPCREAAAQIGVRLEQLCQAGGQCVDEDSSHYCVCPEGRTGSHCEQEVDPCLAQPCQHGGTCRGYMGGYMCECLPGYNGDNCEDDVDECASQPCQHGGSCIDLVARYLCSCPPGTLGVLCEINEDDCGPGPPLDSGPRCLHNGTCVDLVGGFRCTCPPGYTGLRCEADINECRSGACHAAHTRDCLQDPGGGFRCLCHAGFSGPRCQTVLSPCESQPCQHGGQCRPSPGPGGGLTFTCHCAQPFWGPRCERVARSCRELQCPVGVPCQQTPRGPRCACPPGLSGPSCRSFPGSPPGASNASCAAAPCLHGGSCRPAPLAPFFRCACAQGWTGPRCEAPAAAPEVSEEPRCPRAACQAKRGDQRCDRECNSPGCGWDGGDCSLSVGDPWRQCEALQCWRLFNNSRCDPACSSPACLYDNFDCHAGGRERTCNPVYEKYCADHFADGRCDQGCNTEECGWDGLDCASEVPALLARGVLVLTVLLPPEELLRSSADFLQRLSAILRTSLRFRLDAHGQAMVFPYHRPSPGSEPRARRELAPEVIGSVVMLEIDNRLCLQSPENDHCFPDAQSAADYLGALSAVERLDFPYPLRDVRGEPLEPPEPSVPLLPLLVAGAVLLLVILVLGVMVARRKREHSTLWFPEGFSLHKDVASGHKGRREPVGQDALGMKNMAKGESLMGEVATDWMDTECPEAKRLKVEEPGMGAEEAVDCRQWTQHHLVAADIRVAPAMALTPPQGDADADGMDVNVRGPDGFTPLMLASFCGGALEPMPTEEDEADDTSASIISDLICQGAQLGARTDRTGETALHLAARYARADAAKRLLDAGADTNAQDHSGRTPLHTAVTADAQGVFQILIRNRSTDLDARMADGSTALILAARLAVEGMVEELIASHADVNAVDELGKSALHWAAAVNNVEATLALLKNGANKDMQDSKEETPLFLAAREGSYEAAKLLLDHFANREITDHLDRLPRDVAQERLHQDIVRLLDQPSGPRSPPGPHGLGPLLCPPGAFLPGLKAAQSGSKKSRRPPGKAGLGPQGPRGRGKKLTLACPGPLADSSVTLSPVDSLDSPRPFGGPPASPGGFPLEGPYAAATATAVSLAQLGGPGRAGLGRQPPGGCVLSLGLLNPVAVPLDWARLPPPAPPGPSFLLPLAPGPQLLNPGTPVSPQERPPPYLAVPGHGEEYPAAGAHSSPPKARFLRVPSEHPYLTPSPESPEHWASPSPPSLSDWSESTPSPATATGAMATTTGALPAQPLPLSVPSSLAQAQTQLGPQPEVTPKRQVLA
# [20] = small-molecule microarray binders of probe aEGFR, primary screen, biochemical, biotinylated probe, 635/667 nm fluorescence (AID 1097); conditions: higher = more signal;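 further: probe is a biotinylated anti-EGFR antibody binding compounds printed on slides; score combines fluorescence near 667 nm and signal to noise of each spot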
Compound,composite z-score [1],composite z-score [2],composite z-score [3],composite z-score [4],composite z-score [5],composite z-score [6],composite z-score [7],z-score [8],composite z-score [9],composite z-score [10],composite z-score [11],z-score [12],z-score [13],z-score [14],composite z-score [15],z-score [16],composite z-score [17],composite z-score [18],composite z-score [19],composite z-score [20]
COCCOC(=O)N1C(=O)[C@@]2(c3cc(C#CCC(C(=O)OC)C(=O)OC)ccc31)[C@H](C(=O)Nc1nc3ccccc3s1)[C@H]1C(=O)O[C@H](c3ccccc3)[C@H](c3ccccc3)N1[C@@H]2c1ccccc1OCCO,0.0949,0.684,0.0821,0.807,1.49,1.48,1.24,2.19 (inactive),0.0716,0.0873,1.56,2.48 (inactive),2.08 (inactive),3.23 (inactive),2.78,0.374 (inactive),-0.0171,0.133,1.11,0.0556
C=C[C@H](C)[C@@H](OC(=O)Nc1ccc(OC)cc1)c1ccc(O)c2ccccc12,0.358,0.357,-0.142,-0.225,-1.53,0.3,1.27,4.09 (inactive),-0.344,-0.37,0.0444,-24.6 (active),-20.8 (active),-3.58 (inactive),1.63,0.431 (inactive),-0.266,0.823,0.0291,-0.275
CN(C)CCCCCCNC(=O)[C@H]1C[C@H]2C(=O)N[C@@H](CCCCN)C(=O)N2[C@H]1c1cccc(OCCO)c1,3.62,2.48,0.898,1.15,1.65,2.67,1.55,3.88 (inactive),3.58,3.28,1.56,-0.871 (inactive),-9.2 (active),-0.622 (inactive),4.65,-0.15 (inactive),1.76,2.06,1.01,1.12
CC(C)NC(=O)[C@@]1(c2ccc([N+](=O)[O-])cc2)CC(=O)N(C2CCCCC2)[C@@H]1c1ccc(CO)cc1I,1.12,0.586,-0.0548,-0.0891,-0.0016,0.662,1.12,0.286 (inactive),0.178,0.426,1.03,0.719 (inactive),0.475 (inactive),2.6 (inactive),2.33,1.21 (inactive),0.134,-0.941,-0.0996,-0.0185
C=C(COC)C(=O)CC[C@@H](OC(C)=O)c1ccc(CO)o1,-0.263,0.0091,-0.147,0.764,-0.102,-0.0949,0.611,0.632 (inactive),0.316,0.142,1.43,-1.22 (inactive),-0.198 (inactive),-0.22 (inactive),-0.0809,0.433 (inactive),-0.117,1.11,0.612,-0.0463
C=CCC(OC(C)=O)[C@@H]1[C@@H](N(Cc2ccc(-c3ccccc3)cc2)C(=O)Cc2ccc(OC)cc2)c2cc(OCCCO)ccc2N1C(=O)Cc1ccc2ccccc2c1 (stereo not given in full),-0.214,0.735,-0.0891,0.0163,-0.299,-0.32,-0.504,-0.952 (inactive),0.0346,-0.144,-0.137,-0.74 (inactive),-0.619 (inactive),-0.238 (inactive),1.09,-0.263 (inactive),-0.153,-0.688,-0.0042,-0.177
C=C(COC)/C(=C/C[C@H](OC(C)=O)c1ccc(CO)o1)c1cc(C(=O)OC)ccc1OC,-0.113,0.183,-0.129,0.779,-0.925,0.0136,0.7,0.0728 (inactive),-0.0787,0.0749,0.404,0.517 (inactive),-0.131 (inactive),0.0604 (inactive),1.67,0.796 (inactive),-0.142,0.493,0.217,-0.284
CC(=O)NCCCC[C@@H]1NC(=O)[C@@H]2C[C@H](C(=O)NCCCCCNC(=O)CS)[C@H](c3cccc(OCCO)c3)N2C1=O,-0.525,-0.047,-0.211,0.37,0.121,-0.122,0.709,0.618 (inactive),-0.195,-0.212,1.18,-3.39 (inactive),-0.0277 (inactive),-2.5 (inactive),-0.0484,1.16 (inactive),-0.141,1.55,0.486,-0.0808
C=C(CC1([C@@H](NP(=O)(c2ccccc2)c2ccccc2)[C@H]2C[C@@H]2CCCC)CC1)c1ccccc1,0.591,-0.417,-0.218,0.194,1.42,0.896,0.843,2.47 (inactive),1.07,0.419,0.759,-0.254 (inactive),0.204 (inactive),3.83 (inactive),2.53,-0.357 (inactive),0.153,-0.591,0.418,-0.0844

# Reference: PubChem BioAssay
